A number with no mark means an inactive call. Records with an inconclusive call do not appear. The source made the active and inactive calls. Unless noted, calls come from the whole dose curve; as a rule, active = well fitted curve in either direction with a large enough effect (not every such curve was filed as active); inconclusive = small, poorly fitted or top-dose-only effect, or another doubt; inactive = flat fitted curve, though single readings scatter.
Legend:
[1] = AP1 Signaling Pathway (AID 357); details: ME-180 AP-1-bla reporter, EGF-induced, beta-lactamase ratio, 5 h; at 17.2 µM (top of the series) unless noted;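 note: ME-180 reporter cells stimulated with EGF at its EC50 level; % is set by controls: 0 for no effect and ±100 for the full control effect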
Method in brief: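 Beta-lactamase reporter under AP-1 response element, ME-180 background. Stimulus: EC50 EGF. Compound exposure 5 h, 37 °C. Detection: CCF4, 2.5 h RT, 460/530 nm. Values: AC50 from titration.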

[2] = NFAT Signaling Pathway (AID 444); details: Jurkat NFAT-bla M1, carbachol, beta-lactamase ratio, 5 h; at 17.2 µM (top of the series) unless noted;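 note: carbachol stimulus at about its EC50 of 1 µM final; % is set by controls: 0 for no effect and ±100 for the full control effect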
Method in brief: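 Jurkat cells with NFAT-driven β-lactamase reporter and co-expressed M1 receptor, stimulated with carbachol (final 1 uM, ~EC50), compound titration, 5 h at 37 °C. CCF4 loaded 1 h at RT; 460/530 nm ratio gave %activity and AC50.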

[3] = Stat Signaling Pathway (AID 446); details: ME-180 (cervical carcinoma) SIE beta-lactamase reporter, IL-6 stimulated, 5 h; at 17.2 µM (top of the series) unless noted;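 note: ME-180 cervical cancer cells given 40 pM IL-6 alongside compound; SIE-controlled beta-lactamase reporter measured as 460/530 nm FRET emission ratio; % is set by controls: 0 for no effect and ±100 for the full control effect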
Method in brief: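 Compound effects on IL-6-induced STAT reporter activity were measured in ME-180 cells. After overnight culture, cells were co-treated with 40 pM IL-6 for 5 hrs before beta-lactamase substrate loading at room temperature.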

[4] = target: Glucocorticoid receptor (Homo sapiens) (UniProt P04150); assay: GR-GFP Redistribution (AID 450;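 active = compounds whose dose series gives a full or clear partial fitted curve of increased nuclear translocation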; note: potency is the fitted concentration of half-maximal effect)
Sequence of Glucocorticoid receptor (Homo sapiens) (P04150 whole entry, looked up): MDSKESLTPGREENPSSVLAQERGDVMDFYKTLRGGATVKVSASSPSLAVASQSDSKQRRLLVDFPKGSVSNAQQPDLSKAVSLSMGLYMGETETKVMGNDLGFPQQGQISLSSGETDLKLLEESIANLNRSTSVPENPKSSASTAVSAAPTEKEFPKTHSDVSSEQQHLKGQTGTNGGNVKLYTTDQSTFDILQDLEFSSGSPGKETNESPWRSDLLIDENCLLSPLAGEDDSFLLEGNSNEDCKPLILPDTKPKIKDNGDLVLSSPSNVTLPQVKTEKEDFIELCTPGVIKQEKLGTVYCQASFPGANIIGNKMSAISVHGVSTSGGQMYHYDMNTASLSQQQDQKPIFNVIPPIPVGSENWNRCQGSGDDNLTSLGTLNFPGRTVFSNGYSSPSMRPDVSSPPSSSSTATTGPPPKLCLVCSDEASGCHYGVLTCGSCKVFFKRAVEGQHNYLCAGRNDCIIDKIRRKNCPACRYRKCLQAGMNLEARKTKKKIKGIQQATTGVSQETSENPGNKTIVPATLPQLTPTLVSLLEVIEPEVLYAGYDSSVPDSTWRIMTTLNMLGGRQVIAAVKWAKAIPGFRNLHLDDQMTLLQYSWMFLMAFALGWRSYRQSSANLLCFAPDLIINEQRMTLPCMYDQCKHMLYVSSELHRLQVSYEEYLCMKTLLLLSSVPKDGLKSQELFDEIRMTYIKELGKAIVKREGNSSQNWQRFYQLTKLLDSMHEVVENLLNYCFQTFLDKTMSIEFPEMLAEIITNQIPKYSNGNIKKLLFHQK

SMILES	activity change, negative = inhibition [1] [%]	activity change, negative = inhibition [2]	activity, negative = inhibition [3] [%]	Potency [4] [µM]
CC1(C)Cc2c(sc3c4nnnn4c4nnnn4c23)CO1	-28.3	-96.8% (active)	-26.4	> 20.6
COc1cccc(C2/C(=C(/O)c3cnn(-c4ccccc4)c3C)C(=O)C(=O)N2CCN(C)C)c1OC (centres undefined)	-4.08	5.52%	3.83	> 20.6
COC(=O)c1[nH]c2ccc(Cl)cc2c1NC(=O)C1CC1	-4.32	-26.4%	1.62	> 20.6
CCOC(=O)c1c(C)oc2ccc(OCC(=O)C(C)(C)C)cc12	-23.5	2.59%	-10.1	> 20.6
COCCOC(=O)c1c(C)nc(SCC(=O)Nc2ccc(OC)cc2)c(C#N)c1-c1ccco1	-13.3	-14.8%	-16.8	> 20.6
c1ccc(CN2CCN(c3nc(-c4ccccn4)nc4ccccc34)CC2)cc1	14.9	-29%	6.73	> 20.6
Cc1ccc2c(=O)c(CN(C)C3CCN(C)CC3)c(C)[nH]c2c1C	0.184	-6.29%	5.33	> 20.6
CCOC(=O)c1ccc2nc(NC(NC(C)=O)(C(=O)OC)C(F)(F)F)sc2c1 (centres undefined)	-14	-1.54%	-10.8	> 20.6
CC(=O)Nn1cnc2c(c1=O)C1(CCCC1)Cc1ccccc1-2	-8.59	-0.355%	10.3	> 20.6
S=c1nc(-c2ccccc2)[nH]n1-c1ccccc1	21.6	5.29%	-1.15	> 20.6
c1nc(NC2CCCCC2)c2[nH]cnc2n1	-4.39	2.42%	-29.4	> 20.6
COCCOC(=O)C1=C(C)NC(SCC(=O)NC(C)(C)C)=C(C#N)C1c1ccco1 (centres undefined)	-20.5	12.6%	-8.48	> 20.6
Cc1nn(C)cc1/C=N/O	10.9	-0.64%	4.83	> 20.6
COc1ccc(/C=C(/C#N)c2cccnc2)cc1OC	-13.8	-0.696%	5.95	> 20.6
C=CCOc1ccc(C2/C(=C(\O)c3ccc(F)cc3)C(=O)C(=O)N2CCCN(C)C)cc1 (centres undefined)	4.74	-5.15%	17	> 20.6
COC(=O)CN(c1cc(OC)ccc1OC)S(=O)(=O)c1ccc(OC)c(OC)c1	-25.5	4.34%	-5.92	> 20.6
Cc1ccc(-c2nn(C)c(=O)c3ccccc23)cc1CN1CCOCC1	16.4	-19.8%	-0.983	> 20.6
O=C1NC(c2cccs2)Nc2ccccc21 (centres undefined)	-27	-4.93%	-4.53	> 20.6
CC(=O)c1c(N)nc2n(c1=O)CCCCC2	-12.6	-9.74%	9.48	> 20.6
Cc1nnc(SCC(=O)N2CCOCC2)c2ccccc12	-1.59	3.16%	2.48	> 20.6
CN(C)CCOC(=O)Cc1ccc(Cl)cc1	12	-7.05%	-4.76	> 20.6
Cc1cc(C(=O)O)c(CSc2ncn[nH]2)o1	12.5	19.7%	8.82	> 20.6
Cc1cc(=O)oc2c(CN3CCN(C)CC3)c(O)c(Cl)cc12	16.9	25%	9.62	> 20.6
O=C1CCC(=O)N1c1nc2n(n1)C(c1ccccc1)C=C(c1ccc(Br)cc1)N2 (centres undefined)	-22.1	3.81%	-13.7	> 20.6
C=CCN=C(C)C1=C(O)CCC1=O	23.8	-7.26%	20.3	> 20.6
C[C@]12CC[C@@H]3c4ccc(O[C@@H]5O[C@H](C(=O)O)[C@@H](O)[C@H](O)[C@H]5O)cc4CC[C@H]3[C@@H]1C[C@@H](O)[C@@H]2O	4.45	-30%	11.5	> 20.6

SMILES	activity change, negative = inhibition [1] [%]	activity change, negative = inhibition [2]	activity, negative = inhibition [3] [%]	Potency [4] [µM]
Cc1cc(O)ccc1-c1cnc2ccccc2n1	5.77	-5.17%	21.5	> 20.6
CN1C(=O)NC(NC(=O)c2ccco2)(C(F)(F)F)C1=O (centres undefined)	3.54	4.93%	9.87	> 20.6
O=C(O)c1cnn2c(C(F)(F)F)cc(-c3ccco3)nc12	11	1.41%	16.2	> 20.6
CCOc1ccccc1C(=O)NCCCCCC(=O)O	-1.91	2.57%	6.07	> 20.6
COC(=O)CSc1ncnc2c1sc1nc(-c3ccco3)c3c(c12)CC(C)(C)OC3	-2.46	-26.7%	-10.8	> 20.6
CCC1=C(C(=O)OC)C(c2cc(OC)ccc2OC)C(C#N)=C(N)O1 (centres undefined)	-1.51	-14.5%	4.21	> 20.6
CN(C)c1ccc(C=NCC2(O)CCOC(C)(C)C2)cc1 (centres undefined)	-0.248	-9.77%	8.53	> 20.6
Nc1nc2n(n1)C(c1ccc(F)cc1)CC(c1ccc(F)cc1)N2 (centres undefined)	-1.23	10.7%	5.35	> 20.6
CC(C)CNc1nc2c(c(=O)n(C)c(=O)n2C)n1Cc1cccc(Br)c1	-13.5	-2.14%	-18.2	> 20.6
CC(=O)Nc1cc2c(cc1Br)OCCO2	0.764	-0.709%	-0.829	> 20.6
Cn1ncc(N=Cc2ccccc2O)c1C(=O)Nc1ccccc1	-7.55	7.01%	0.0885	> 20.6
C/C(=N\O)C(=O)NCCCn1ccnc1	16.3	1.22%	16.8	> 20.6
Cc1ccc(-n2[nH]c(C)c(C=Nc3cc(C)ccn3)c2=O)cc1	2.52	-2.28%	4.82	> 20.6
COc1cc(-c2nn3c(C4CCCCC4)nnc3s2)cc(OC)c1OC	-16.1	10.4%	0.0449	> 20.6
NC(=O)c1ccccc1OCCOCCOCCOc1ccccc1C(N)=O	-9.33	-4.35%	-0.51	> 20.6
C[N+]1(CCNC(=O)/C=N/O)CCCCC1	7.1	-12.9%	5.42	> 20.6
Cc1cc(=O)oc(C)c1C(=O)N1CCN(Cc2ccc3c(c2)OCO3)CC1	6.44	17.1%	5.97	> 20.6
CCOC(=O)CC1=NC(=O)CS1	2.69	0.359%	4.4	> 20.6
COC(=O)c1cc2c(=O)n3cccc(C)c3nc2n(Cc2cccnc2)c1=N	7.65	-10.7%	15.4	> 20.6
C=CCN(C(=O)CCC(=O)O)C1CC(=O)N(c2ccc(OC)cc2)C1=O (centres undefined)	6.46	-8.7%	5.71	> 20.6
CNc1oc(-c2ccc(Cl)cc2)nc1C#N	-1.98	18.3%	5.14	> 20.6
Cn1c(=O)c2c(nc(Br)n2CCSc2ncccn2)n(C)c1=O	10.3	8.82%	-0.734	> 20.6
C=CCOc1nc2c(c(=O)n(C)c(=O)n2C)n1Cc1ccccc1Cl	-0.647	-10.1%	-0.000949	> 20.6
O=CNC(=O)c1ccccc1C(=O)O	-3.37	3.48%	20.3	> 20.6
Cc1nc2ccccc2cc1O	13.6	7.71%	5.42	> 20.6
